DAX1 inh-1: DAX1 (NR0B1) inhibitors, primary screen, cell-based, HEK293, Gal4-DAX1, luciferase luminescence; Nuclear receptor subfamily 0 group B member 1 (Homo sapiens), P51843; HEK293 Gal4-DAX1 luciferase reporter; inhibition, % at 6.75 µM; actives 0.99% (n = 340,000);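 active = inhibition above the mean over all tested compounds plus 3 SD, cut at about 4.2% in these data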;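 also: 0% = DAX1-transfected cells with DMSO and 100% = empty-vector control cells with DMSO; inhibition shows as a rise in luminescence from relieved DAX1 repression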
DAX1 inh-2: DAX1 (NR0B1) inhibitors on StAR promoter, primary screen, cell-based, luminescence, SF-1 (NR5A1), full-length DAX-1. HEK293T StAR-luciferase reporter, SF-1/DAX-1 repression relief. inhibition, % at 6.8 µM. actives 1.1% (n = 370,000). AID 652010, 2013;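 active = inhibition above the mean over all tested compounds plus 3 SD, cut at about 3.6% in these data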;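 also: 0% = DAX-1 cells with DMSO and 100% = cells lacking DAX-1 with DMSO; higher inhibition means more luminescence from relief of DAX-1 repression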
hcDAF12 agonist: H. contortus DAF-12 nuclear receptor activators, primary screen, cell-based, luminescence, HEK293, lit1-tk-luc reporter; activation, % at 6.8 µM; HEK293 hcDAF-12 lit1-tk-luc reporter; 0% DMSO, 100% Δ7-dafachronic acid; actives 1.4% (n = 370,000);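 active = activation above the mean of all tested compounds plus 3 SD, cut at about 5.5% in these data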;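 also: 100% = response to 3 µM Δ7-dafachronic acid high control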
ssDAF-12 act: S. stercoralis DAF-12 nuclear receptor activators, primary screen, cell-based, luminescence, HEK293, GRIP1 co-expression, lit1-tk-luc. HEK293 ssDAF-12/GRIP1 lit1-tk-luc reporter; % of 3 µM dafachronic acid response. activation, % at 6.8 µM. AID 652126, 2013. Nuclear hormone receptor DAF-12 (Strongyloides stercoralis). actives 1% (n = 370,000);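 active = activation above the mean over all tested compounds plus 3 SD, cut at about 0.9% in these data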;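 also: 0% = DMSO-only wells and 100% = 3 µM delta7-dafachronic acid wells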
hgDAF-12 ag: H. glycines DAF-12 receptor agonists, primary screen, cell-based, luminescence, HEK293, GAL4 fusion, UAS-luciferase. HEK293 GAL4-hgDAF12 UAS-luciferase reporter, agonist luminescence; normalized to butyrate control. Nuclear hormone receptor DAF-12 (Heterodera glycines), GAL4 fusion. actives 1.8% (n = 370,000). activation, % at 6.8 µM. AID 687014, 2013;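 active = activation above a cutoff set at the mean of all screened compounds plus 3 SD, cut at about 10% in these data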;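 also: 0% = DMSO wells and 100% = sodium butyrate wells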
LXR ag: LXR agonists, Gal4 luciferase reporter, confirmation, counter-screen for hcDAF-12 agonist project, cell-based, luminescence, HEK293, H. contortus campaign; shares compounds with hcDAF12 agonist; HEK293 Gal4-LXR tk-luc reporter, 24 h; normalized: DMSO 0%, positive control 100%; activation, % at 6.8 µM; 3,400 tested, under 10 active; AID 743027, 2013;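 active = mean percent activation of the reporter above a cutoff set as the average over tested compounds plus their standard deviation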
Target sequence (P55055 whole entry, looked up, the tested form may be a part): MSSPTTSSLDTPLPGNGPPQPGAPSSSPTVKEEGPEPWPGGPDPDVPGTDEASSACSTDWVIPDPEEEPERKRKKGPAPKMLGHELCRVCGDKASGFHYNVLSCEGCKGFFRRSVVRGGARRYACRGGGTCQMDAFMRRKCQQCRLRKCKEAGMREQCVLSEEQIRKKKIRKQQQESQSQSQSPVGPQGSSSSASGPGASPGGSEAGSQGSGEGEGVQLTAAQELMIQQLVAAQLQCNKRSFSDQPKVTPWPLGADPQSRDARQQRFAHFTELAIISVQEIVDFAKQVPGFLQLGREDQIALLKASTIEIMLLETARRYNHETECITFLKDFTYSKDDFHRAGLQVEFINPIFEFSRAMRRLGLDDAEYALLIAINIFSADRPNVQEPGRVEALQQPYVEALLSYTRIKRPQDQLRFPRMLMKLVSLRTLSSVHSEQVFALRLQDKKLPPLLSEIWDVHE
hcDAF12 ag: H. contortus DAF-12 receptor agonists, confirmation, cell-based, luminescence, HEK293, lit1-tk-luc, triplicate; activation, % at 6.8 µM; HEK293 hcDAF-12 lit1-tk-luc reporter; % of Δ7-dafachronic acid response; AID 743032, 2013; actives 61% (n = 3,400); shares compounds with hcDAF12 agonist;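 active = mean activation across triplicate tests above the threshold derived from the earlier primary screen, cut at about 5.5% in these data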;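 also: 0% = DMSO only wells and 100% = 3 µM Δ7-dafachronic acid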
* hit, by the source's call; . = no result given. In the library only some 4.1% were active in any assay of this set; here they are far more common.

SMILES | DAX1 inh-1 | DAX1 inh-2 | hcDAF12 agonist | ssDAF-12 act | hgDAF-12 ag | LXR ag | hcDAF12 ag
Cc1ccc(C(=O)Cn2cnc3ccccc3c2=O)cc1C | 1 | 1 | 4 | -1 | 9 | . | .
COc1ccc(N2C(=O)c3ccccc3C(C)(C)C2=O)cc1 | -1 | 0 | -2 | -1 | -2 | . | .
Cc1cccc(C(=O)NNC(=O)c2ccc(Cl)cc2)c1O | 1 | 2 | 7.1* | 0 | 5 | 0 | 5.9*
CC(=O)N1CCN(S(=O)(=O)c2cccc(C(=O)NCCc3ccc(Cl)cc3)c2)CC1 | 1 | -1 | 0 | -1 | -2 | . | .
CC1CCN(C(=O)COC(=O)C2CCN(S(=O)(=O)c3ccc4c(c3)OCCO4)CC2)CC1 | 0 | 0 | -1 | 0 | -3 | . | .
CCc1ccc(OCc2nc(-c3ccccn3)no2)c(Br)c1 | -1 | 7.1* | 7.7* | 1.0* | 8 | 1 | 6.4*
O=C1C=C(c2ccc3[nH]ccc3c2)CCC1 | 2 | 1 | 2 | -1 | 9 | . | .
O=C(O)c1ccc(Cn2cnc3c(=O)[nH]cnc32)cc1 | 1 | 1 | 10* | 1.2* | 1 | 0 | -1
O=C(CSCc1ccccc1Br)N/N=C/c1ccccc1C(=O)O | -1 | 0 | -2 | -1 | 0 | . | .
COc1cccc(NC(=O)Nc2ccncc2)c1 | 0 | 0 | 6.8* | -1 | 2 | 0 | 0
COc1cc(O)c(C(CC(=O)N2CC(C)OC(C)C2)c2ccc3c(c2)OCO3)c(OC)c1 (configuration not stated) | . | . | -2 | -1 | -2 | . | .
O=C(Nc1ccccc1)N1CCc2ccccc2C1 | 2 | 1 | 6.8* | 0 | 11* | 1 | 7.9*
O=C(N[C@H](C(=O)N1CCC[C@H]1C(=O)NCc1ccccc1)c1ccccc1)c1ccccc1 | . | -1 | 0 | -1 | 1 | . | .
CN1C=CC(=CC=C2C=CC(=O)C=C2)C=C1 | 0 | 1 | 0 | -1 | 0 | . | .
Cn1c(N)c(C(=O)Nc2ccccc2)c(=O)[nH]c1=O | . | 1 | -2 | -1 | -1 | . | .
C/C(=N\NC(=O)c1n[nH]c2c1CCC2)c1ccco1 | . | 1 | 11* | 0 | 8 | 1 | 5
CC1=NN(c2ccc(C)cc2)C(=O)/C1=C\c1ccc(Br)s1 | 0 | 0 | 9.5* | 0 | 0 | 0 | 5
Cc1ccc(C2c3[nH]c4ccccc4c3C[C@H]3C(=O)N(c4ccccc4C(=O)N4CCC[C@@H]4C(=O)O)C(=O)N23)cc1 (some centres not stated) | 2 | 2 | 10* | 0 | 4 | 0 | 6
CC(=O)N1CCc2cc(S(=O)(=O)NCCC(=O)NCc3ccc(Cl)cc3)ccc21 | . | -2 | -1 | -2 | 0 | . | .
CC1CCCCN1CCCNC(=O)c1ccc(N2CCCC2=O)cc1 (configuration not stated) | 1 | 1 | 8.6* | -1 | 2 | 0 | 0
O=C(NCC1CCOCC1)c1ccc2nc(Cc3cccc(Cl)c3)oc2c1 | 0 | 1 | 1 | 0 | 5 | . | .
CCOC(=O)c1nn(-c2ccc(F)cc2)cc1O | 1 | 2 | 5 | -1 | 10 | . | .
COC(=O)C[C@@H]1CC[C@@H]2[C@@H](COc3ccc(NC(C)=O)cc3C(=O)N2C)O1 | . | 0 | 1 | -1 | 5 | . | .
O=C(OCC#CCSc1nnc(-c2cccc3ccccc23)o1)c1ccc(OC(F)F)cc1 | . | . | -3 | -2 | 5 | . | .
c1ccc2nc(-c3nc4ccccc4[nH]3)ccc2c1 | -4 | 1 | 21* | 1.1* | 13* | 2 | 21*
SMILES | DAX1 inh-1 | DAX1 inh-2 | hcDAF12 agonist | ssDAF-12 act | hgDAF-12 ag | LXR ag | hcDAF12 ag
CCCCOCCCNC(=O)C[C@H]1C[C@@]2(C(=O)OC)C(=C[C@H](C(C)C)O[C@@H]2C2CC2)N(Cc2ccccc2)C1=O | . | 0 | -2 | -1 | 1 | . | .
O=C(Nc1ccc2cccnc2c1)c1ccc(Br)cc1 | 3 | 0 | 8.6* | 0 | 7 | 0 | 7.0*
O=C(N/N=C/c1ccncc1)c1cccs1 | 3 | . | . | . | . | . | .
CNc1cc([N+](=O)[O-])ccc1N/C=C/C(=O)c1cccs1 | 1 | 2 | 8.9* | 1 | 3 | 0 | 5
CCN=c1scc(-c2ccco2)n1/N=C/c1ccc(O)cc1 | 0 | 2 | 1 | -1 | 5 | . | .
COc1cc2c(cc1NC(=O)C(C)Sc1cccc[n+]1[O-])oc1ccccc12 (configuration not stated) | 1 | 1 | 9.6* | 0 | 7 | 0 | 6
Oc1ccc(-c2nccc(-c3cccs3)n2)cc1 | 4.8* | 2 | 12* | 1.0* | 14* | 1 | 11*
O=C(OCc1cc(=O)n2cc(Br)ccc2n1)c1ccc(Cl)c(S(=O)(=O)NCc2ccccc2)c1 | 1 | 0 | 5 | 0 | 3 | . | .
Cc1ccc(C(=O)NC(=S)c2c(C)cc3ccccn23)cc1 | 4 | 2 | 7.5* | 4.1* | 12* | 0 | 8.5*
CCOc1ccc(C(=O)NCCc2ccccc2)cc1 | -2 | 5.7* | 6.6* | 0 | 7 | 1 | 9.2*
COc1cccc2c1SCc1ccccc1C2CC(N)=O (configuration not stated) | 1 | 1 | 6.8* | 0 | 0 | 0 | 3
CC(=O)CSc1nnc(-c2ccc(S(=O)(=O)N3CCCC3)cc2)n1C | 1 | 0 | 1 | -1 | 0 | . | .
Cc1cccc(/N=C/c2c(O)[nH]c3ccccc23)n1 | 3 | 2 | 11* | 1.2* | 12* | 1 | 9.2*

Source: PubChem BioAssay (The Scripps Research Institute Molecular Screening Center)
